Data from paper PMC11006913.
Where a chain is given by its changes, count along the chain named.

Tests used:
Assay in all cases: PBM; 200 nM protein, PBS
Conditions in all cases: dsDNA, one strand shown
[1] = biological target: SHOX (Homo sapiens, UniProt O15266 103-189)
[2] = biological target: T1, VENTX (Homo sapiens, UniProt O95231 78-163, R121Q)
T1 sequence: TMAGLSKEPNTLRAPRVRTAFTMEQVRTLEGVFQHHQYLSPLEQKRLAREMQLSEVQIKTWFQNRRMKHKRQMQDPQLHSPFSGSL

[3] = biological target: T2, VENTX (Homo sapiens, UniProt O95231 78-163)
T2 sequence: T1 sequence with Q44R

[4] = biological target: T3, PAX4 (Homo sapiens, UniProt O43316 9-242, R200K)
T3 sequence: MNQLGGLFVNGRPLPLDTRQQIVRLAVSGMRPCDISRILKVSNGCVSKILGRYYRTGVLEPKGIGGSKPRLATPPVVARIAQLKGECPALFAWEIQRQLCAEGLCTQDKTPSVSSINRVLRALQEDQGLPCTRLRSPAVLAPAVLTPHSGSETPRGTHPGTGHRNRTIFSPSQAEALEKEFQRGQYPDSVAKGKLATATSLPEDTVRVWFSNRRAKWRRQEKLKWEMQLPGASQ

[5] = biological target: T4, VENTX (Homo sapiens, UniProt O95231 78-163, Y115F)
T4 sequence: T1 sequence with Y38F, Q44R

[6] = biological target: T5, PAX4 (Homo sapiens, UniProt O43316 9-242)
T5 sequence: T3 sequence with K192R

[7] = biological target: HESX1 (Homo sapiens, UniProt Q9UBX0 95-180)
Sequence of HESX1 (Homo sapiens, UniProt Q9UBX0 95-180) (Q9UBX0 95-180): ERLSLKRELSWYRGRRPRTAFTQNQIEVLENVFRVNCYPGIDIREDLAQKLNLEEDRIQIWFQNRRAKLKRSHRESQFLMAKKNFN

[8] = biological target: MSX2 (Homo sapiens, UniProt P35548 130-214, R199I)
Sequence of MSX2 (Homo sapiens, UniProt P35548 130-214, R199I) (P35548 130-214 R199I): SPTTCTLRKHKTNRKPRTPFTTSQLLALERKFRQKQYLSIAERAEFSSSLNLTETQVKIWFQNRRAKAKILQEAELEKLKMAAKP

[9] = biological target: T6, PAX4 (Homo sapiens, UniProt O43316 9-242, R200Q)
T6 sequence: T3 sequence with K192Q

[10] = biological target: SHOX (Homo sapiens, UniProt O15266 103-189, R173C)
Sequence of SHOX (Homo sapiens, UniProt O15266 103-189, R173C) (O15266 103-189 R173C): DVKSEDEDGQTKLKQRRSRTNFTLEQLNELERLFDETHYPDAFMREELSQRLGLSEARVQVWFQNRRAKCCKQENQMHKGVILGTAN

[11] = biological target: T7, PAX4 (Homo sapiens, UniProt O43316 9-242, F177V)
T7 sequence: T3 sequence with F169V, K192R

[12] = biological target: MSX2 (Homo sapiens, UniProt P35548 130-214)
Sequence of MSX2 (Homo sapiens, UniProt P35548 130-214) (P35548 130-214): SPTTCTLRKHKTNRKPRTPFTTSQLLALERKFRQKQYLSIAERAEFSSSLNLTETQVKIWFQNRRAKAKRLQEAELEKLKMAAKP

[13] = biological target: T8, PAX4 (Homo sapiens, UniProt O43316 9-242, F177Y)
T8 sequence: T3 sequence with F169Y, K192R

[14] = biological target: VAX1 (Homo sapiens, UniProt Q5SQQ9 86-172)
Sequence of VAX1 (Homo sapiens, UniProt Q5SQQ9 86-172) (Q5SQQ9 86-172): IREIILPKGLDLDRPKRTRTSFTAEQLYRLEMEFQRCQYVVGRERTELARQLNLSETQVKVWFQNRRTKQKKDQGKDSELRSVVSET

[15] = biological target: HESX1 (Homo sapiens, UniProt Q9UBX0 95-180, P111T)
Sequence of HESX1 (Homo sapiens, UniProt Q9UBX0 95-180, P111T) (Q9UBX0 95-180 P111T): as the sequence (Q9UBX0 95-180) above, with P17T counted along it

[16] = biological target: MSX2 (Homo sapiens, UniProt P35548 130-214, F161Y)
Sequence of MSX2 (Homo sapiens, UniProt P35548 130-214, F161Y) (P35548 130-214 F161Y): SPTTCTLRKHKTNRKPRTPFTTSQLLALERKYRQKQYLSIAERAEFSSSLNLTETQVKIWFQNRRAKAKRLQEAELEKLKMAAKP

[17] = biological target: HESX1 (Homo sapiens, UniProt Q9UBX0 95-180, F115L)
Sequence of HESX1 (Homo sapiens, UniProt Q9UBX0 95-180, F115L) (Q9UBX0 95-180 F115L): as the sequence (Q9UBX0 95-180) above, with F21L counted along it

[18] = biological target: VAX1 (Homo sapiens, UniProt Q5SQQ9 86-172, T142I)
Sequence of VAX1 (Homo sapiens, UniProt Q5SQQ9 86-172, T142I) (Q5SQQ9 86-172 T142I): as the sequence (Q5SQQ9 86-172) above, with T57I counted along it

[19] = biological target: T9, PAX4 (Homo sapiens, UniProt O43316 9-242, R227W)
T9 sequence: T3 sequence with K192R, R219W

[20] = biological target: VAX1 (Homo sapiens, UniProt Q5SQQ9 86-172, K157R)
Sequence of VAX1 (Homo sapiens, UniProt Q5SQQ9 86-172, K157R) (Q5SQQ9 86-172 K157R): as the sequence (Q5SQQ9 86-172) above, with K72R counted along it

Sequence of SHOX (Homo sapiens, UniProt O15266 103-189) (O15266 103-189): as the sequence (O15266 103-189 R173C) above, with C71R counted along it

| Sequence | binding signal [1] | binding signal [2] | binding signal [3] | binding signal [4] | binding signal [5] | binding signal [6] | binding signal [7] | binding signal [8] | binding signal [9] | binding signal [10] | binding signal [11] | binding signal [12] | binding signal [13] | binding signal [14] | binding signal [15] | binding signal [16] | binding signal [17] | binding signal [18] | binding signal [19] | binding signal [20] |
| --- | --- | --- | --- | --- | --- | --- | --- | --- | --- | --- | --- | --- | --- | --- | --- | --- | --- | --- | --- | --- |
| AGTAATTA | 12.7 upbm affinity estimate (log intensity, higher = more binding, comparable within an allelic series) | 12.5 upbm affinity estimate (log intensity, higher = more binding, comparable within an allelic series) | 13 upbm affinity estimate (log intensity, higher = more binding, comparable within an allelic series) | 11.9 upbm affinity estimate (log intensity, higher = more binding, comparable within an allelic series) | 12.6 upbm affinity estimate (log intensity, higher = more binding, comparable within an allelic series) | 12.5 upbm affinity estimate (log intensity, higher = more binding, comparable within an allelic series) | 13.1 upbm affinity estimate (log intensity, higher = more binding, comparable within an allelic series) | 13.4 upbm affinity estimate (log intensity, higher = more binding, comparable within an allelic series) | 12.3 upbm affinity estimate (log intensity, higher = more binding, comparable within an allelic series) | 10 upbm affinity estimate (log intensity, higher = more binding, comparable within an allelic series) | 10.7 upbm affinity estimate (log intensity, higher = more binding, comparable within an allelic series) | 14.2 upbm affinity estimate (log intensity, higher = more binding, comparable within an allelic series) | 11.1 upbm affinity estimate (log intensity, higher = more binding, comparable within an allelic series) | 13.8 upbm affinity estimate (log intensity, higher = more binding, comparable within an allelic series) | 11.6 upbm affinity estimate (log intensity, higher = more binding, comparable within an allelic series) | 13.9 upbm affinity estimate (log intensity, higher = more binding, comparable within an allelic series) | 8.09 upbm affinity estimate (log intensity, higher = more binding, comparable within an allelic series) | 13.9 upbm affinity estimate (log intensity, higher = more binding, comparable within an allelic series) | 11.1 upbm affinity estimate (log intensity, higher = more binding, comparable within an allelic series) | 13.9 upbm affinity estimate (log intensity, higher = more binding, comparable within an allelic series) |
| TTAATTAA | 13.3 upbm affinity estimate (log intensity, higher = more binding, comparable within an allelic series) | 12.4 upbm affinity estimate (log intensity, higher = more binding, comparable within an allelic series) | 12.8 upbm affinity estimate (log intensity, higher = more binding, comparable within an allelic series) | 12.1 upbm affinity estimate (log intensity, higher = more binding, comparable within an allelic series) | 12.1 upbm affinity estimate (log intensity, higher = more binding, comparable within an allelic series) | 12.6 upbm affinity estimate (log intensity, higher = more binding, comparable within an allelic series) | 13.6 upbm affinity estimate (log intensity, higher = more binding, comparable within an allelic series) | 13.1 upbm affinity estimate (log intensity, higher = more binding, comparable within an allelic series) | 12.6 upbm affinity estimate (log intensity, higher = more binding, comparable within an allelic series) | 11.2 upbm affinity estimate (log intensity, higher = more binding, comparable within an allelic series) | 11.2 upbm affinity estimate (log intensity, higher = more binding, comparable within an allelic series) | 13.9 upbm affinity estimate (log intensity, higher = more binding, comparable within an allelic series) | 11.6 upbm affinity estimate (log intensity, higher = more binding, comparable within an allelic series) | 13.6 upbm affinity estimate (log intensity, higher = more binding, comparable within an allelic series) | 12.6 upbm affinity estimate (log intensity, higher = more binding, comparable within an allelic series) | 13.5 upbm affinity estimate (log intensity, higher = more binding, comparable within an allelic series) | 8.85 upbm affinity estimate (log intensity, higher = more binding, comparable within an allelic series) | 13.6 upbm affinity estimate (log intensity, higher = more binding, comparable within an allelic series) | 11.4 upbm affinity estimate (log intensity, higher = more binding, comparable within an allelic series) | 13.5 upbm affinity estimate (log intensity, higher = more binding, comparable within an allelic series) |
